Data: the supplement of paper PMC10515830
Where a name gives a salt, the structure may show the parent alone.

Tested on: Danio rerio larvae (5 dpf)
Experiment: difference in habituation to acoustic stimuli vs DMSO (percentage points); higher = more habituation than DMSO
Details: 10 µM; exposure time 6 h
Method in brief: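 Wild-type zebrafish larvae at 5 dpf were kept in 96-well plates and exposed for 6 h to 100 µL egg water holding library compound at a final concentration of 10 µM. From 3 h into exposure, the plates were held at 28.5 ℃ and photographed every 6 s through a 3-h programme of moving lines and 100 ms, 400Hz tones. Each behaviour was scored by Z-LaP Tracker, a DeepLabCut model, and averaged over 48 larvae per compound. Every value gives the compound mean minus the vehicle control mean, in percentage points.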

| SMILES | difference in habituation to acoustic stimuli |
| --- | --- |
| O=P1(NCCCl)OCCCN1CCCl (centres undefined) [Ifosfamide] | 2.26 |
| Cn1c(CCCC(=O)O)nc2cc(N(CCCl)CCCl)ccc21 [Bendamustine (hydrochloride)] | -3.41 |
| CC(C)C[C@H]1C(=O)N2CCC[C@H]2[C@]2(O)O[C@](NC(=O)[C@@H]3C[C@@H]4c5cccc6[nH]cc(c56)C[C@H]4N(C)C3)(C(C)C)C(=O)N12.CC(C)[C@@]1(NC(=O)[C@@H]2C[C@@H]3c4cccc5[nH]cc(c45)C[C@H]3N(C)C2)O[C@@]2(O)[C@@H]3CCCN3C(=O)[C@H](Cc3ccccc3)N2C1=O.CC(C)[C@H]1C(=O)N2CCC[C@H]2[C@]2(O)O[C@](NC(=O)[C@@H]3C[C@@H]4c5cccc6[nH]cc(c56)C[C@H]4N(C)C3)(C(C)C)C(=O)N12.CCC(C)[C@H]1C(=O)N2CCC[C@H]2[C@]2(O)O[C@](NC(=O)[C@@H]3C[C@@H]4c5cccc6[nH]cc(c56)C[C@H]4N(C)C3)(C(C)C)C(=O)N12 [Ergoloid (mesylates)] | 2.76 |
| CCN(C(C)=O)c1cccc(-c2ccnc3c(C#N)cnn23)c1 [Zaleplon] | -1.42 |
| O=C(O[C@H]1C[N+]2(CCCOc3ccccc3)CCC1CC2)C(O)(c1cccs1)c1cccs1 [Aclidinium (bromide)] | -1.38 |
| CC(C)C[C@H]1C(=O)N2CCC[C@H]2[C@]2(O)O[C@](NC(=O)[C@@H]3C=C4c5cccc6[nH]c(Br)c(c56)C[C@H]4N(C)C3)(C(C)C)C(=O)N12 [Bromocriptine (mesylate)] | -9.36 |
| CC[C@@H](C(N)=O)N1CCCC1=O [Levetiracetam] | 4.14 |
| O=C(O)CCCc1ccc(N(CCCl)CCCl)cc1 [Chlorambucil] | -1.6 |
| N[C@@H](Cc1ccc(N(CCCl)CCCl)cc1)C(=O)O [Melphalan] | -1.58 |
| C[N+]1(C)CCCC(OC(=O)C(O)(c2ccccc2)c2ccccc2)C1 (centres undefined) [Mepenzolate (bromide)] | -0.492 |
| CCOC(=O)c1cncn1[C@H](C)c1ccccc1 [Etomidate] | -6.98 |
| COc1cc2c(cc1OC)C1CC(=O)C(CC(C)C)CN1CC2 (centres undefined) [Tetrabenazine] | -2.68 |
| C#CCN(C)[C@H](C)Cc1ccccc1 [R-(-)-Deprenyl (hydrochloride)] | 6.14 |
| Nc1ncnc2c1ncn2CCOCP(=O)(O)O [Adefovir] | -0.786 |
